High-throughput results (PubChem BioAssay)
PME-1 Maybr inh – Maybridge compound blocking human PME-1; Q9Y570; recombinant PME-1, FP-Rh probe fluorescence polarization; inhibition, % at 9 µM; 16,000 tested, 0.5% active; AID 2291; in the data active = inhibition above about 30%
Target sequence (Q9Y570 whole entry, looked up): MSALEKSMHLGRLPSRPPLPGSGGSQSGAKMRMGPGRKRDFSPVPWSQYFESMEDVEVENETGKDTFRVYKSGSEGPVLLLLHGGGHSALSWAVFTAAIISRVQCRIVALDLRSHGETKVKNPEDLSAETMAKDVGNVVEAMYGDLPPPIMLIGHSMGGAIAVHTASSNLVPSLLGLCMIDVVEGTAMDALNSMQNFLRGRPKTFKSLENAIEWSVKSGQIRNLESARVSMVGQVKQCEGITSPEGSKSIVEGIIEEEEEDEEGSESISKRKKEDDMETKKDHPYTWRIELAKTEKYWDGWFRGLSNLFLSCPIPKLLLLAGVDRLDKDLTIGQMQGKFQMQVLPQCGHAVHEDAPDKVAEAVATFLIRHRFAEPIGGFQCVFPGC
rat GALR2 ag – GALR2 (rat) receptor agonism; O08726; cell-based GALR2 agonist screen; 16,000 tested, 0.5% active; activation, % at 10 µM; in the data active = activation above about 15%
Starred values were filed as active, the others as inactive. This is a sample that favours compounds with a hit; in the whole collection about 0.87% have one here.

SMILES | PME-1 Maybr inh | rat GALR2 ag
Cc1ccc(-c2nc(NC(=O)c3c(C)noc3C)sc2C)cc1Cl | -3 | -10
O=C1Nc2ccc(OC(F)(F)F)cc2C1=O | -3 | 26*
N/C(=N\OC(=O)Nc1ccc(OC(F)(F)F)cc1)c1cnccn1 | -5 | -5
Cc1[nH]c2ccccc2c1SCc1n[nH]c(=S)n1C | 34* | 20*
O=[N+]([O-])c1cccc(-c2c[nH]c(=S)[nH]2)c1 | 2 | -7
CC(C)(N=Nc1ccccc1)NC(=S)NN | 7 | -4
CSc1nnc(-c2ccc(S(=O)(=O)O)s2)n1C | 2 | -6
CCOC(=O)CSc1c(C)[nH]c2ccccc12 | 7 | -8
CN1C(=O)c2ccccc2Sc2cc(Cl)ccc2S1(=O)=O | 12 | -7
CN(C)/C=C/c1ccc([N+](=O)[O-])cc1[N+](=O)[O-] | 10 | -11
OC(COc1ccc(N=Cc2ccc(Cl)cc2)cc1)CN1CCCCC1 (configuration not stated) | -3 | -7
CCOC(=O)c1c(NC(=O)c2ccc3ncccc3c2)sc(C)c1C | 2 | 42*
CC(NS(=O)(=O)c1ccc(Oc2c(Cl)cccc2[N+](=O)[O-])cc1)c1ccccc1 (configuration not stated) | 17 | -7
O=S(=O)(NCc1ccccc1)c1cc(Br)c(Br)s1 | 74* | -2
N#C/C(=C\c1c(Cl)cccc1Cl)C(=O)Nc1ccc(F)c(Cl)c1 | -54 | 20*
COc1ccc(C(=O)Nc2nc(-c3ccc(C)c(Cl)c3)c(C)s2)cc1 | 5 | 17*
CC(C)(C)OC(=O)N1CCCN(C(=O)c2cccnc2Oc2ccc(Cl)cc2)CC1 | -2 | -5
CCOC(=O)/C(C#N)=C/N1CCN(c2ccc(C(F)(F)F)cc2[N+](=O)[O-])CC1 | 4 | 1
O=[N+]([O-])c1cccc(Cl)c1Oc1ccc(S(=O)(=O)N2CCOCC2)cc1 | 33* | -9
COC(=O)c1cccc(NC(=O)c2ccccc2)c1 | 0 | -6
COc1ccc(-c2cc(C(F)(F)F)n3nc(C4CC4)cc3n2)cc1 | 1 | -6
COCCCN=C(NC#N)SC | 2 | -4
COC(=O)c1cccc(NC(=O)NC(=O)c2cccs2)c1 | 1 | 16*
COc1ccc(S(=O)(=O)N2CCN(c3ccc(C(F)(F)F)cc3[N+](=O)[O-])CC2)cc1OC | 5 | 80*
Cc1ccc(S(=O)(=O)NC(=O)Nc2ccccc2N2CCCCC2)cc1 | 4 | -8
SMILES | PME-1 Maybr inh | rat GALR2 ag
CCOC(=O)c1c(C)csc1NC(=O)c1cccs1 | -2 | 19*
O=C(O)c1cc([N+](=O)[O-])ccc1Oc1cncc(Cl)c1 | -1 | -6
N#Cc1cnc(Oc2ccc(Cl)cc2)nc1N | 0 | 21*
N#CC(C#N)=C1c2cc(S(N)(=O)=O)cc([N+](=O)[O-])c2-c2c1cc(S(N)(=O)=O)cc2[N+](=O)[O-] | 73* | -11
CCOC(=O)/C(C#N)=C/c1ccccc1 | 7 | -5
CS(=O)(=O)Nc1cc(-c2ccccc2)sc1C(N)=O | 2 | -3
CC(=O)N/C(=C\c1cnc(-c2ccccc2)[nH]1)C(=O)O | 0 | -6
CCOC(=O)CNc1ccc(C(F)(F)F)cc1 | -2 | 61*
N#CC(C#N)=NNc1ccc(F)cc1F | 15 | -8
O=Cc1c(O)c2ccccc2c2ccccc12 | 31* | -4
CC(=O)Nc1sc(=Nc2ccc(C)c(C)c2)n(C(C)=O)c1-c1ccc2c(c1)OCO2 | 35* | -6
N#CC1=C(N)OC(C2CC2)=C(C#N)C1c1ccco1 (configuration not stated) | 0 | -7
COc1ccc(/C=C2/N=C(c3ccccc3)NC2=O)cc1 | -1 | 15*
CCc1ccc(-n2nnnc2/C=C/N2CCOCC2)cc1 | 3 | -9
CCOC(=O)Cc1c(C)[nH]n(-c2ccccc2)c1=O | 0 | -6
Cc1cc(NC(=O)C(=O)NC2CCCCNC2=O)no1 (configuration not stated) | -2 | -2
Cn1nc(-c2ccc(-c3ccnc(SCC(=O)Nc4ccccc4)n3)s2)cc1C(F)(F)F | -2 | 3
CC(C)n1cc(-c2nc(C(=O)NNC(=O)C(C)(C)C)cs2)c(=O)n(Cc2ccccc2)c1=O | 7 | -2
COc1ccc(NNC(N)=S)cc1 | 5 | -7
CCOC(=O)/C(C#N)=C/c1cn(-c2ccccc2)nc1-c1ccccc1 | -1 | 69*
Clc1ccc(-n2nnc(/C=C/C=C/N3CCOCC3)n2)cc1 | -20 | 30*
Cc1nnsc1-c1nnc(SCC(=O)Nc2ccc(F)cc2)n1C1CC1 | 1 | -8
Cc1cc(NC(=O)CN2CCSCC2)no1 | 4 | -2
O=C(COc1ccc(C2=NCCS2)cc1)Nc1ccc(Cl)cc1 | -6 | -5
COc1ccc(/C(C#N)=C/c2ccc3c(c2)OCO3)cc1 | -1 | -5
O=C(NCn1nnc2ccccc21)c1ccccc1 | -2 | -4
CCOC(=O)NC(=S)Nc1ccc(C(C)(C)C)cc1 | 4 | -6
